Compound activity: PubChem, several laboratories
Hits are enriched below; roughly 2.4% of the tested compounds scored in any of these assays.
m5-HT2A agonist – mouse HTR2A agonism via beta-arrestin recruitment; P35363; CHO-K1 mHTR2A beta-arrestin complementation, luminescence; percent of 30 µM serotonin response; activation, % at 7.6 µM; 0.66% of 360,000 active;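 active = activation above a run cutoff, the mean activation of all tested compounds plus 3 SD, cut at about 14% in these data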;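 also: 0% = plate median of compound wells and 100% = 30 µM serotonin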
CRFR2-BP antag – blocks CRF-induced signaling of the CRF-BP/CRF-R2 complex. HEK293 CRF-R2/CRF-BP, CRF-induced calcium fluorescence. inhibition, % at 11.8 µM. 0.59% of 350,000 active;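 active = inhibition of the ligand-induced calcium signal above about 50% at the single tested concentration, limit read from the data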
ABHD5-PLIN5 inh – blocks binding of human ABHD5 to perilipin-5; Q00G26+Q8WTS1; Split G. princeps luciferase complementation, luminescence, 4 h; inhibition, % at 4 µM; 0.78% of 360,000 active; AID 602281;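 active = inhibition above the mean inhibition across every tested compound plus 3 SD, cut at about 22% in these data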;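 also: 0% = DMSO only wells and the 100% control is not disclosed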
NOD2-RIPK2 inh – NOD2-RIPK2 protein interaction inhibition. AID 624267. O43353. 0.38% of 360,000 active. CHO BLA complementation NOD2-RIPK2, CCF4 ratio. inhibition, % at 4.98 µM; in the data active = inhibition above about 21%;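 also: 0% = vehicle only and 100% = reference blocker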
Target sequence (O43353 whole entry, looked up): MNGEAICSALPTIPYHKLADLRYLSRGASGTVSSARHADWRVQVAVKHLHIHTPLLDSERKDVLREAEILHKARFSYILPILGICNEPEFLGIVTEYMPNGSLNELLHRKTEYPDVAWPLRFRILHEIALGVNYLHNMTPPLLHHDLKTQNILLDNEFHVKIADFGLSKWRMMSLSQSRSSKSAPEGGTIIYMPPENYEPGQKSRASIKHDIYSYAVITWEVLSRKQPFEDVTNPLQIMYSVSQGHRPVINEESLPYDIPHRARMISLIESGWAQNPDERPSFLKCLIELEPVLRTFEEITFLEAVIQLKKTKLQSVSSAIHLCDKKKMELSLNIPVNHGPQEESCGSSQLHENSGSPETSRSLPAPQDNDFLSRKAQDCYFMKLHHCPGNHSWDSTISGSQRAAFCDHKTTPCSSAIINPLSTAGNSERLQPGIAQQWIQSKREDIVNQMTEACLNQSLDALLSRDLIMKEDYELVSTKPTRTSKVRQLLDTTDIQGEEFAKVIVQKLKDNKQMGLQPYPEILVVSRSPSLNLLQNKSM
TLR4 MyD88 comp – blocks binding of human TLR4 to MyD88. HeLa CL3-4 TLR4/MyD88 BLA complementation, FRET ratio. AID 861. O00206+Q99836. inhibition, % at 8.4 µM. 0.18% of 200,000 active; in the data active = inhibition above about 25%;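 also: 0% = vehicle and 100% = reference inhibitor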
TLR9-MyD88 block – inhibitors of human TLR9-MyD88 binding; Q9NR96+Q99836; CHO BLA complementation TLR9-MyD88, CCF4 FRET ratio; inhibition, % at 4.98 µM; 0.21% of 340,000 active;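 active = inhibition above the mean over all tested compounds plus 3 SD, cut at about 21% in these data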;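 also: 0% = DMSO only wells and 100% = clavulanate BLA inhibitor control wells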
NOD2 RIPK2 conf – confirmation of human NOD2-RIPK2 interaction inhibitors; shares compounds with NOD2-RIPK2 inh; CHO cells, NOD2-RIPK2 BLA complementation, CCF4 FRET; inhibition, % at 4.98 µM; 70% of 1,200 active; AID 624370;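 active = mean inhibition across replicates above a set limit taken from the earlier primary screen, cut at about 21% in these data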;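 also: 0% = DMSO-only wells and the high end = clavulanate BLA-blocked wells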
NOD2 BLA counter – NOD2-RIPK2 counterscreen BLA reporter activity. AID 624371. shares compounds with NOD2-RIPK2 inh. CHO BLA reporter, CCF4 FRET ratio. 57% of 1,200 active. inhibition, % at 4.98 µM;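 active = mean inhibition above the low-control mean inhibition plus three low-control SD, cut at about 11% in these data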;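 also: 0% = DMSO only wells and 100% = clavulanate high control wells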
The depositor's hits bear a star; . = not tested or not shown.

SMILES | m5-HT2A agonist | CRFR2-BP antag | ABHD5-PLIN5 inh | NOD2-RIPK2 inh | TLR4 MyD88 comp | TLR9-MyD88 block | NOD2 RIPK2 conf | NOD2 BLA counter
COc1cccc(-c2cc3nc(NCc4ccc(C)cc4C)n(C)c(=O)c3s2)c1 | 8 | . | 1 | 0 | . | . | . | .
CN(C)Cc1csc(NC(=O)Nc2ccccc2Cc2ccccc2)n1 | 1 | . | 7 | -1 | . | . | . | .
CN1Cc2c(N3CCOCC3)nc3sc(C(=O)c4ccc(Br)cc4)c(N)c3c2CC1(C)C | -5 | -19 | 20 | 24* | . | . | 29* | 30*
COc1ccc(NC(=O)C2Cc3c(-c4ccc(Cl)cc4)ccnc3O2)cc1OC (stereo not given) | 6 | . | 4 | 6 | . | . | . | .
COc1ccc2c(c1)sc1nc(-c3ccccc3)cn12 | 2 | 10 | -9 | 40* | -5 | -8 | 9 | -1
CC(=O)Nc1ccc(NC(=O)c2ccc(NS(=O)(=O)c3cc(C(C)(C)C)ccc3C)cc2)cc1 | -3 | -5 | -6 | 39* | 10 | 5 | -34 | -8
O=C1OCCN1C(=O)[C@H]1[C@H](c2ccccc2)C(c2cccc(Cl)c2)=NN1c1ccccc1 | 4 | -5 | -5 | 27* | . | -14 | 14 | 38*
Cc1[nH]c(=S)c(C#N)c2c1CCCC2 | -1 | -14 | 3 | 27* | -10 | 2 | -9 | -6
C=CCn1c(-c2oc3nc(-c4ccccc4)cc(-c4ccccc4)c3c2N)n[nH]c1=S | 2 | -5 | -14 | 34* | 8 | 1 | 87* | 88*
O=C(Nc1ccc(F)c(Cl)c1)C1Cc2c(-c3cccc(F)c3)ccnc2O1 (stereo not given) | -4 | . | 1 | 4 | . | . | . | .
CCc1sc(N2C(=O)C3C4CCC(C4=C(C)C)C3C2=O)nc1-c1ccccc1 (stereo not given) | 0 | 25 | 2 | 71* | -7 | 0 | -1 | 0
Cc1ccc(-c2cc(=O)c3cc(F)ccc3[nH]2)cc1 | 0 | 5 | -4 | 1 | 1 | -4 | . | .
Cc1cc(C)c(C)c(S(=O)(=O)N2CCC(C(=O)N3CCN(c4ccc(F)cc4)CC3)CC2)c1C | -4 | -1 | 9 | -17 | . | -4 | . | .
O=c1ccn([C@@H]2O[C@H](CNCc3cccn3-c3ccncc3)[C@@H](O)[C@H]2O)c(=O)[nH]1 | 9 | . | 1 | -12 | . | . | . | .
CCc1nn(CC(=O)N2CCN(CC)CC2)c(=O)c2cc3sccc3n12 | 0 | -16 | 2 | -1 | . | -4 | . | .
Cc1occc1C(=O)N/N=C/C=C/c1ccc(N(C)C)cc1 | -5 | -8 | -2 | 27* | . | 11 | 37* | 37*
O=C(CCCN1C(=O)/C(=C\c2cccs2)SC1=S)Nc1cccc(C(=O)O)c1 | -2 | -100 | 1 | 24* | 2 | 3 | 5 | -4
CCOC(=O)C1=CCC(C(C)(C)C)N(S(=O)(=O)c2ccc(C)cc2)C1 (stereo not given) | -7 | . | -2 | -7 | . | . | . | .
COc1ccccc1C1c2ccc3ccccc3c2Oc2ncn(CCN(C)C)c(=N)c21 (stereo not given) | -4 | -31 | 22 | 20 | . | 5 | . | .
O=c1oc2cc(O)ccc2cc1-c1ccccc1 | 8 | -3 | -9 | 23* | . | 8 | 28* | 40*
C[C@]12c3[nH]c4ccccc4c3CCN1C(=O)C(CC(=O)NCc1cccc(C(F)(F)F)c1)C[C@@H]2C(=O)N1CCOCC1 (stereo not given in full) | 0 | -10 | -12 | -20 | . | -5 | . | .
CCCCCNC(=O)C(CCc1ccccc1)n1c(=O)c(-c2cc3ccccc3[nH]2)nc2ccccc21 (stereo not given) | 2 | . | -10 | 44* | . | . | 41* | 66*
Cc1cccc(C)c1NC(=O)C(c1cc2ccccc2o1)N1CCC(c2ccccc2)CC1 (stereo not given) | -8 | . | -2 | 2 | . | . | . | .
COc1cccc(C(C(=O)NC2CCCC2)N2CCN(c3ncccc3C#N)CC2)c1OC (stereo not given) | -5 | . | -2 | -3 | . | . | . | .
Oc1ccc(C[C@H]2CNC(=S)N2C[C@H]2CCCN2C[C@H](Cc2ccccc2)N2C[C@H](Cc3ccccc3)N(CC3CCCCC3)C2=S)cc1 | -4 | . | 3 | -16 | . | . | . | .
